Results reported in PubChem BioAssay (EPA / NIEHS).
Results filed as inconclusive are left out. The source holds several records for some structures; these can differ, active in one and inactive in another. The source made the active and inactive calls. Rule for the calls, unless noted: active = hit-call score of the fitted dose curve at least 0.9, where 1 is the maximum; inconclusive = response in the unintended direction; inactive = score below 0.9.

Assays:
[1] = TOX21_p53_BLA_p2_viability: Viability Assessment in the Tox21 HCT-116 p53 Agonism Beta-lactamase Assay, Phase 2 (AID 2283591);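 note: compound exposure lasted 16 h at 37 °C; actives lower the ATP signal meaning cytotoxicity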
How it was run: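 HCT-116 p53-bla cells (4000/well) rested 5 h at 37C, then received compounds in DMSO (217-fold dilution) for 16 h at 37C, 5% CO2. After the CCF4 read, CellTiter-Glo was added; ATP luminescence was read after 30 min at room temperature.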

[2] = molecular target: Cellular tumor antigen p53 (Homo sapiens) (UniProt P04637); experiment: TOX21_p53_BLA_p2_ratio: Tox21 HCT-116 p53 Agonism Beta-lactamase Assay, Ratio, Phase 2 (AID 2283592)
How it was run: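 HCT116 cells carrying a p53-responsive beta-lactamase reporter were plated, incubated 5 h at 37C, then dosed with compounds in DMSO (217-fold dilution) for 16 h. CCF4-AM substrate was added for 2 h at room temperature; the 460/530 nm emission ratio gave gain-of-signal activity relative to DMSO.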

[3] = TOX21_p53_BLA_p3_viability: Viability Assessment in the Tox21 HCT-116 p53 Agonism Beta-lactamase Assay, Phase 3 (AID 2283593);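 note: cells exposed to compound for 16 h before reading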
How it was run: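 HCT-116 cells (4000/well) rested 5 h at 37C, then got DMSO compounds by pin tool (217-fold dilution) for 16 h at 37C, 5% CO2. After the bla read, CellTiter-Glo was added and luminescence read at 30 min, room temperature.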

[4] = molecular target: Cellular tumor antigen p53 (Homo sapiens) (UniProt P04637); experiment: TOX21_p53_BLA_p3_ratio: Tox21 HCT-116 p53 Agonism Beta-lactamase Assay, Ratio, Phase 3 (AID 2283596)
How it was run: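 HCT116 p53-bla cells (4000/well) given compound in DMSO (217-fold dilution) after 5 h, incubated 16 h at 37C. CCF4-AM substrate 2 h at room temperature; 460/530 nm emission ratio, gain fitted against DMSO.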

[5] = molecular target: Cellular tumor antigen p53 (Homo sapiens) (UniProt P04637); experiment: TOX21_p53_BLA_p5_ratio: Tox21 HCT-116 p53 Agonism Beta-lactamase Assay, Ratio, Phase 5 (AID 2283599)
How it was run: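 HCT-116 cells carrying a p53-inducible beta-lactamase reporter were seeded at 4000 cells/well and dosed after 5 h with compound in DMSO (217-fold dilution). After 16 h at 37C, CCF4-AM substrate was added for 2 h, and the 460/530 nm emission ratio was scored as gain-of-signal versus DMSO.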

[6] = TOX21_p53_BLA_p5_viability: Viability Assessment in the Tox21 HCT-116 p53 Agonism Beta-lactamase Assay, Phase 5 (AID 2283600)
How it was run: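 Cells were plated at 4000/well, rested 5 h at 37C, then given compounds in DMSO (217-fold dilution) for 16 h at 37C, 5% CO2. Following the CCF4-AM beta-lactamase read, CellTiter-Glo was added and luminescence was read after 30 min at room temperature.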

[7] = molecular target: Cellular tumor antigen p53 (Homo sapiens) (UniProt P04637); experiment: TOX21_p53_BLA_p4_ratio: Tox21 HCT-116 p53 Agonism Beta-lactamase Assay, Ratio, Phase 4 (AID 2283601)
How it was run: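 HCT116 cells carrying an inducible beta-lactamase reporter were plated at 4000 cells/well, rested 5 h, then exposed to compounds in DMSO (217-fold dilution) for 16 h at 37C. CCF4-AM substrate was loaded 2 h at room temperature; 460/530 nm emission ratio scored gain-of-signal versus DMSO.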

[8] = TOX21_p53_BLA_p4_viability: Viability Assessment in the Tox21 HCT-116 p53 Agonism Beta-lactamase Assay, Phase 4 (AID 2283597);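 note: hits lower the luminescence signal meaning cytotoxicity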
How it was run: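 HCT116 p53-bla cells (4000/well) rested 5 h at 37C, then received compounds in DMSO (217-fold dilution) for 16 h at 37C, 5% CO2. CellTiter-Glo was added after the CCF4-AM read, and luminescence was read after 30 min at room temperature.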

[9] = CCTE_Harrill_HTTr_Viability_MCF7: CCTE's 6-hour Cell Viability Assessment for the High-Throughput Transcriptomics (HTTr) Platform, in MCF-7 cells cultured in DMEM + 10% fetal bovine serum, Harrill Lab (AID 2284010; active = hit-call score of the fitted dose curve at least 0.9, where 1 is the maximum; inactive = score below 0.9)
How it was run: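 MCF-7 cells in DMEM + 10% FBS, 384-well, exposed 6 h to an eight-point dilution series. Membrane integrity scored by high-content imaging of propidium iodide exclusion; bidirectional fit versus DMSO.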

[10] = CCTE_Harrill_HTTr_Apoptosis_MCF7: CCTE's 6-hour Apoptosis Assessment for the High-Throughput Transcriptomics (HTTr) Platform, in MCF-7 cells cultured in DMEM + 10% fetal bovine serum, Harrill Lab (AID 2284011; active = hit-call score of the fitted dose curve at least 0.9, where 1 is the maximum; inactive = score below 0.9)
How it was run: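 MCF-7 cells in DMEM + 10% fetal bovine serum were exposed to chemicals for 6 hours over an eight-point dilution series. Caspase-3/7 activation was imaged by high content imaging with CellEvent Caspase 3/7 Green; bidirectional fitting used DMSO as baseline.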

Measured: AC50

Chain of Cellular tumor antigen p53 (Homo sapiens) (P04637 whole entry, looked up): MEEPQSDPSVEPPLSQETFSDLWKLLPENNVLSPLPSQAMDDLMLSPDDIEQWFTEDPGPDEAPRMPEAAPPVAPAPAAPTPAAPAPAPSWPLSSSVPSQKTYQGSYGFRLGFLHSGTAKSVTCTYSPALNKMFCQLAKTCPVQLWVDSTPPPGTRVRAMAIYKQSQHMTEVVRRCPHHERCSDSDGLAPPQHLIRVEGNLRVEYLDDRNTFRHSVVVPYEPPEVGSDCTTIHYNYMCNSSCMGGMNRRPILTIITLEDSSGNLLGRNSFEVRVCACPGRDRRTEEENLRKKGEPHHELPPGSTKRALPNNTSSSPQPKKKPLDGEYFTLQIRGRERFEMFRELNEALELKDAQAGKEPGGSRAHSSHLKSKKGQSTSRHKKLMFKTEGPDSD

Cc1cc(C(C)(C)c2cc(C)c(O)c(C)c2)cc(C)c1O
inactive: [3]
active: [1] 44.8 µM | [2] 20.7 µM | [4] 18.8 µM | [5] 58.5 µM | [6] 83.3 µM | [7] 74.3 µM

Clc1ccc(CSC(Cn2ccnc2)c2ccc(Cl)cc2Cl)cc1 (stereo not given)
active: [2] 17.7 µM | [7] 15.4 µM
inactive: [1] | [3] | [8] | [5] | [6]

Cc1nc2ccccc2c(=O)n1-c1ccccc1Cl
inactive: [1] | [2] | [3] | [6]

ClCC(Br)CBr (stereo not given)
inactive: [1] | [2] | [3] | [8] | [6]

COc1cc(CC(C)N)c(OC)cc1Br (stereo not given)
inactive: [1] | [2] | [3] | [8] | [5] | [7]

O=C(Cl)OCc1ccccc1
inactive: [1] | [2] | [3] | [5] | [6] | [7]

O=C1C[C@@H]2OCC=C3CN4CC[C@]56c7ccccc7N1[C@H]5[C@H]2[C@H]3C[C@H]46 (tested in a mixture with another compound)
active: [4] 36.6 µM
inactive: [1] | [2] | [4] | [8] | [5] | [6] | [7]

CCOP(=S)(OCC)Oc1cc(C)nc(N(CC)CC)n1
inactive: [1] | [2] | [3] | [8] | [6] | [7]

II
inactive: [1] | [2] | [3] | [8] | [5] | [7] | [9] | [10]

CC(C)NCC(O)c1ccc([N+](=O)[O-])cc1 (stereo not given)
inactive: [1] | [2] | [3] | [8] | [6] | [7]

COc1cc(C[C@H](C)N)c(OC)cc1Br
inactive: [1] | [2] | [3] | [5] | [7]

CNCC(O)c1ccc(O)cc1 (stereo not given)
inactive: [1] | [2] | [3] | [8] | [5] | [6] | [7]

NCc1cccnc1
inactive: [1] | [2] | [3] | [5] | [6] | [7]

CC(=O)OCC1=C(C(=O)O)N2C(=O)[C@@H](N)[C@H]2SC1
inactive: [1] | [2] | [3] | [5]

ClC(Cl)(Cl)C(Cl)(Cl)Cl
inactive: [1] | [2] | [3] | [6]

O=C1c2ccccc2C(=O)c2ccccc21
inactive: [1] | [2] | [3] | [8] | [6] | [7]
